Reference: PubChem BioAssay AID485313 (National Center for Advancing Translational Sciences (NCATS), 2010)
Hit rate of the full screen: of about 320,000 compounds, about 7,600 (2.4%) were called active. Another 3% or so got no clear call; they are omitted. The call rests on the fitted dose curve; in most records, active means well fitted activation curve with a large enough effect; inconclusive means small, poorly fitted or top-dose-only effect; inactive means no such curve, though single readings can be large or run the other way. What follows is part of a selection rich in actives, with near analogues and random picks from the rest. Entries that show only a call come without a potency.

Test: qHTS Assay for NPC1 Promoter Activators; further: nearly all actives have a fitted effect of over 60% in size
Conditions: Huh7 NPC1 promoter luciferase reporter, 24 h; series mostly up to 9.22 µM
Outline: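 Luciferase expression driven by the NPC1 promoter was measured in stably transfected Huh7 cells after a 24 h compound incubation, using a luciferase reagent and a luminescence read.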
Potency means the concentration at half of the fitted maximal effect.

Row | SMILES | Potency
1 | CN1C(=O)c2ccc(NC(=O)C3CCCCC3)cc2C1=O | inactive
2 | CCCCN(C(=O)c1nn(C)c(=O)c2ccccc12)c1c(N)n(CCC)c(=O)[nH]c1=O | inactive
3 | Cc1ccnc(Nc2nc3ccccc3s2)n1 | 3.55 µM (active)
4 | O=C(Nc1cc(C(F)(F)F)ccc1Cl)c1cc(C2CC2)on1 | inactive
5 | Cc1ccc(F)cc1NC(=O)CSCc1c(C)noc1C | inactive
6 | COc1ccccc1C(=O)NC(=O)COC(=O)C1CC1 | inactive
7 | COc1cccc(NC(=O)CN(C)C(=O)CSC(=S)N2CCCC2)c1 | inactive
8 | CN(C)S(=O)(=O)c1ccc(C(=O)NCC2(N3CCOCC3)CCCCC2)cc1 | inactive
9 | CC(C)CNC(=O)C(=O)Nc1ccc(N(C)C)cc1 | 3.98 µM (active)
10 | C(=N\n1cnnc1)/c1cccnc1 | inactive
11 | O=C(Nc1cccnc1Cl)c1cc(-c2cccc(Cl)c2)on1 | inactive
12 | Cc1ccccc1-c1n[nH]c(=S)n1C | inactive
13 | COCCN1CCN(C(=O)c2cc(COc3ccc(F)cc3Cl)on2)CC1 | inactive
14 | Cc1noc(C)c1COc1ccc(C(=O)NCCOc2ccccc2)cc1 | inactive
15 | CCOc1ccccc1-c1cc(C(=O)N2CCOCC2)c2ccccc2n1 | inactive
16 | Cc1cc2c(=O)n(C)c(SCC(=O)c3cc4ccccc4o3)nc2s1 | inactive
17 | O=C(Nc1cccc2ccccc12)c1onc2c1CCCC2 | inactive
18 | O=C(CNC(=O)c1ccccc1Br)NCCSc1ccc(Br)cc1 | inactive
19 | Cc1ccccc1-c1nnn(CC(=O)c2ccc(S(=O)(=O)N3CCCC3)cc2)n1 | inactive
20 | CCOc1ccc(C(=O)CCC(=O)Nc2ccncc2)cc1 | inactive
21 | OCCN1CCN(C(=S)c2ccc(-c3ccccc3)cc2)CC1 | inactive
22 | CS(=O)(=O)Nc1ccccc1C(=O)OCC(=O)NC1CC1 | inactive
23 | O=C(Nc1ccccc1)c1ccc2c(c1)OCCCO2 | 0.501 µM (active)
24 | O=C(Nc1ccc2oc(-c3ccccc3F)nc2c1)c1ccco1 | 1.58 µM (active)
25 | O=C(CSCc1ccc(Cl)cc1)N1CCN(Cc2ccc3c(c2)OCO3)CC1 | inactive
26 | O=C(Cn1c(-c2cncs2)nc2ccccc21)NC1CCCC1 | inactive
27 | CCOC(=O)C1CCCN(C(=O)c2ccc(C)c(S(=O)(=O)N3CCCCC3)c2)C1 (centres undefined) | inactive
28 | C=CCn1c(=O)c(C(=O)Nc2ncccc2O)c(O)c2ccccc21 | inactive
29 | O=C(Nc1cc(C(F)(F)F)ccc1Cl)c1cc2nc3c(c(C(F)(F)F)n2n1)CCCC3 | 3.16 µM (active)
